Compounds without any hit were thinned out: in the full panel of roughly 79,000, 15% have a hit. Rule as the data show it: active = growth inhibition above about 70%; inactive = the rest.
Experiments:
[1] = NCI Yeast Anticancer Drug Screen. Data for the rad50 strain (AID 155);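 also: 0% = growth of vehicle-only cultures of the same strain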; conditions: S. cerevisiae rad50 strain growth inhibition, hits give high values; at 50.0 µM unless noted
Summary of the method: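 Genetically altered yeast (DNA repair pathway); compound treatment; growth inhibition vs vehicle ctrl.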

[2] = NCI Yeast Anticancer Drug Screen. Data for the mec2-1 strain (AID 157); conditions: S. cerevisiae mec2-1 strain, hits give high values; at 50.0 µM unless noted
Summary of the method: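 Growth inhibition is read against vehicle-treated controls after compound exposure of the mec2-1 yeast strain, which is defective in DNA damage repair or cell cycle control.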

[3] = NCI Yeast Anticancer Drug Screen. Data for the sgs1 mgt1 strain (AID 161);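 also: 0% = growth of cultures given vehicle only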; conditions: S. cerevisiae sgs1 mgt1 strain, hits give high values; at 50.0 µM unless noted
Summary of the method: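 Percent growth inhibition was derived by comparing compound-exposed mutant yeast with vehicle-exposed cultures. The strain carries alterations in DNA damage repair.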

[4] = NCI Yeast Anticancer Drug Screen. Data for the cln2 rad14 strain (AID 165);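 also: 0% = growth equal to vehicle treated cultures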; conditions: S. cerevisiae cln2 rad14 strain, hits give high values; at 50.0 µM unless noted
Summary of the method: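 Growth inhibition, relative to vehicle-treated controls, is the read-out. The test organism is a yeast strain with defined genetic alterations, cln2 rad14.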

[5] = NCI Yeast Anticancer Drug Screen. Data for the bub3 strain (AID 167); conditions: S. cerevisiae bub3 mutant strain, hits give high values; at 50.0 µM unless noted
Summary of the method: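 Yeast carrying a defined mutation is treated with each compound, and growth is compared with that of vehicle-exposed cells to give inhibition.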

[6] = NCI Yeast Anticancer Drug Screen. Data for the mlh1 rad18 strain (AID 175); conditions: S. cerevisiae mlh1 rad18 strain growth inhibition, hits give high values; at 50.0 µM unless noted
Summary of the method: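 Cells of a genetically altered yeast strain, deficient in DNA damage repair, were treated with compound. Their growth was then compared with that of vehicle-treated cultures to give inhibition.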

Measured: growth inhibition

CCCCCCCCOC(=O)Nc1ccc(S(=O)(=O)NC2CCCCC2)cc1
inactive: [1] 7.05% | [2] -2.9% | [3] 14.1% | [4] 37.8% | [5] 10.8% | [6] 20.6%

Cc1nc2ccc(Br)cc2c(=O)n1-c1ccc(-c2n[nH]c(=S)n2-c2ccccc2)cc1
inactive: [1] 14% | [2] 13.2% | [3] 13.4% | [4] -27.9% | [5] 6.8% | [6] 42.4%

O=C(c1ccccc1)c1cccc(C(=O)c2ccccc2)c1
inactive: [1] -2.1% | [2] -11.3% | [3] -12.9% | [4] 4.65% | [5] 7.35% | [6] -16.6%

CC(=O)NC1=NC(=O)/C(=C/c2ccccc2Cl)N1C
inactive: [1] -45.7% | [2] -53.8% | [3] -10.9% | [4] 8% | [5] -8.85% | [6] 28.6%

COC1CCC(=O)N1CN(C(C)=O)c1ccc(C)cc1 (stereo not given)
inactive: [1] 10.4% | [2] 9.1% | [3] -25.2% | [4] 28.4% | [5] 3.75% | [6] -28.1%

O/C(=C/c1ncnc2ccccc12)c1cccc(Cl)c1
inactive: [1] 12.5% | [2] 4.4% | [3] 22.8% | [4] -11.4% | [5] 14.7% | [6] 15%

CC(C)CCC(C)C1CCC2C3CCC4CC(=O)CC4(C)C3CCC12C (stereo not given)
inactive: [1] -13.5% | [2] 7.2% | [3] -20.1% | [4] -10.4% | [5] -11.6% | [6] 2.85%

[N-]=[N+]=C(C(=O)CN1CCCC1=O)S(=O)(=O)c1ccccc1
inactive: [1] 10.4% | [2] -6.4% | [3] -6.55% | [4] 9.1% | [5] -2.85% | [6] 16.2%

CC(C)COC(=O)/C=C/c1ccccc1
inactive: [1] 19.8% | [2] 16.6% | [3] 20.6% | [4] 7.3% | [5] 2.9% | [6] 11.6%

CCc1ccc(O)cc1O
inactive: [1] -18.4% | [2] -12.9% | [3] -43.1% | [4] 10.7% | [5] -30.6% | [6] -4.6%

COCCC(=O)OCCC(C)OC (stereo not given)
inactive: [1] 21.6% | [2] -4.1% | [3] 3.65% | [4] 1.95% | [5] -42.2% | [6] -11.2%

CC1CCC(OC(=O)CCC2CCCCC2)CC1 (stereo not given)
inactive: [1] -1.6% | [2] -12.1% | [3] 4.35% | [4] -34.2% | [5] -12.4% | [6] -18.3%

CCCCNC(=O)/C=C/C(=O)NCCCC
inactive: [1] 11.5% | [2] 1.95% | [3] -0.9% | [4] -36.4% | [5] -7.35% | [6] -1.5%

O=C(CCl)Oc1ccc2ccccc2c1
inactive: [1] 27.1% | [2] -2.05% | [3] -8.05% | [4] 8.25% | [5] 13.1% | [6] 31.4%

C1=C(N2CCCC2)C(=[N+]2CCCC2)C(N2CCCC2)=C1
inactive: [1] 3.65% | [2] -2.45% | [3] 5.55% | [4] -7.25% | [5] 1.5% | [6] 9.15%

CCCCCCC1OC(C)C(C)O1 (stereo not given)
inactive: [1] 30.8% | [2] 13.7% | [3] 23.9% | [4] -5.15% | [5] -3.95% | [6] 15.4%

C1=CC(=CN2CCc3ccccc3C2)C=C1
inactive: [1] 2.55% | [2] -8.45% | [3] 3.05% | [4] -6.95% | [5] -9.2% | [6] 6.05%

CCOC(=O)/C(Cc1cc[n+]([O-])cc1)=N/O
inactive: [1] 33.5% | [2] 27.3% | [3] 15.2% | [4] 13.5% | [5] 13.6% | [6] 20.5%

O=C(NCCCOC(=O)CCCCCCCCC(=O)OCCCNC(=O)NC(=O)c1c[nH]c(=O)[nH]c1=O)NC(=O)c1c[nH]c(=O)[nH]c1=O
inactive: [1] -11.5% | [2] -18.6% | [3] -7.85% | [4] 8.3% | [5] 6.05% | [6] -14.9%

Clc1ccc(-c2c(C3=NCCCN3)nnn2-c2ccc(Cl)cc2)cc1
inactive: [1] -16.6% | [2] -17.9% | [3] -10.9% | [4] 11.7% | [5] -3.6% | [6] -25.7%

From PubChem BioAssay (NCI)
